The source of these data is PubChem BioAssay AID1671194 (National Center for Advancing Translational Sciences (NCATS), 2021).

About 240 (0.17%) of roughly 140,000 compounds were called active. Entries that show only a call come without a potency. Another 9% or so got no clear call; they are omitted. Calls come from the whole dose curve; as a rule, active = well fitted inhibition curve with a large enough effect; inconclusive = small, poorly fitted or top-dose-only effect; inactive = no such curve, though single readings can be large or run the other way. Many of the other results were omitted from the sample, so actives are more common in it than they were.
Potency is the fitted concentration of half-maximal effect.

This assay can be described thus: Primary qHTS assay for inhibitors of alpha-synuclein gene (SNCA) expression. Note: nearly all actives have a fitted effect of over 45% in size. The note with it: HEK-293 SNCA-luciferase knock-in, luminescence, 24 h; series mostly up to 57.2 µM. From the text: Assay Submitter (PI): Daniel R. Scoles Ph.D.
Department of Neurology, University of Utah, Salt Lake City, Utah
Accumulation of alpha-synuclein is a main underlying pathological feature of Parkinson's disease (PD) and alpha-synucleinopathies, for which lowering expression of the alpha-synuclein gene (SNCA) is a potential therapeutic avenue. Using a cell-based luciferase reporter of SNCA expression we performed a quantitative high throughput screen (qHTS) of 155,885 compounds in dose response. The screening assay was generated using genome editing to insert the luciferase gene downstream and in frame of the SNCA gene in HEK-293 cells (1). A viability counterscreen using GF-AFC was used to eliminate cytotoxic and false positive compounds. After in silico analysis (clustering, removal of frequent hitter nuisance chemotypes), inhibitor compounds from the primary screen were selected for follow up and re-tested at 11-doses in the SNCA-luc cells (luciferase and GF-AFC confirmation), and in CMV-luc expressing cell line to flag general transcriptional repressors.
Described herein are the results of the primary screen for SNCA inhibitors; decrease in luciferase signal (inhibition of the SNCA gene expression) is the desired output for this assay.
1. Dansithong, W., Paul, S., Scoles, D. R., Pulst, S. M., and Huynh, D. P. (2015) Generation of SNCA Cell Models Using Zinc Finger Nuclease (ZFN) Technology for Efficient High-Throughput Drug Screening. PLoS ONE 10, e0136930.
SEQUENCE No. (e.g., 1, 2, 3, etc.); […] (e.g., Cells, Incubation, Reagent, etc.); VALUE; DESCRIPTION
1; Cells; 4 uL; Dispense 1500 HEK-293-SNCA-luc cells/well into Greiner 1536-well white / solid bottom tissue culture treated plate. The plate was covered with metal lids with gas-exchange holes.
2; Incubate; 24 hours; Incubate at 37C, 5% CO2, 95% RH.
3; Compounds; 23 nL; Compounds and controls were transferred via a Kalypsys Pin Tool (Wako USA) equipped with a 1536-slotted pin array. The plate was covered with metal lids with gas-exchange holes.
4; Incubate; 24 hours; Incubate at 37C, 5% CO2, 95% RH.
5; Dispense; 1 uL; Dispense Gly-Phe-7-amino-4-trifluoromethylcoumarin (GF-AFC, prepared at 125 uM in PBS) was added. The plate was covered with metal lids with gas-exchange holes.
6; Incubate; 30 min; Incubate at 37C, 5% CO2.
7; Detector; Fluorescence; Measure fluorescence with ViewLux microplate reader (PerkinElmer) equipped with 405/10 excitation and 540/25 emission filters.
8; Dispense; 3 uL; Dispense ONE-Glo ([…]) lucifase detection reagent was added to each well. Plates were covered with metal lids with gas-exchange holes.
9; Incubate; 15 min; Incubate at room temperature.
10; Detector; Luminescence; Measure luminescence with ViewLux microplate reader (PerkinElmer) equipped with clear filters.
NOTES (numbers refer to sequence above)
1; HEK-293-SNCA-luc were cultured and suspended in phenol-red free DMEM (4.5 g/L glucose, 25 mM HEPES, cat #21063 (Thermo)).
3; Compounds were added to the assay plate in an 11-point intra plate dose response, 1:3 titration in DMSO with a final concentration range of […]. Vehicle-only plates, with DMSO being pin-transferred to every well, were inserted at the beginning of screening runs to confirm expected assay performance. Activity was normalized to wells containing medium only (-100% activity, full inhibition) and SNCA-luc cells treated with DMSO vehicle control (0% activity), contained on the same plate as test samples.
10; Signals were analyzed, and dose-response curves were fit using the Hill equation. Compounds in curve classes -1.1, -1.2, -2.1, -2.2 in the SNCA-luc assay were considered active. Compounds were eliminated from further consideration if also active (curve class -1.1, -1.2, -1.3, -1.4, -2.1, -2.2, -2.3, -2.4) in the GF-AFC cytotoxicity assay.
(In general: Quantitative high-throughput screening tests each substance at several concentrations.)
Consider `C=CCn1nc(C(=O)N2CCOCC2)c2c1CCC(NCC1(c3ccccc3)CCCCC1)C2` (configuration not stated), for which the Potency result was “inactive”. The result for `Cc1ccc(CN2CCC(Oc3cnc4c(ccn4CCN[S+](C)(=O)[O-])c3)CC2)c(F)c1` reads “inactive”. In the case of `CCOc1cc(C)c(CN2C[C@@H](CN(C)C)C[C@H](CO)C2)cc1C(C)C` it was “inactive”; in that of `Cc1nonc1CC(=O)NC1CC(=O)N(Cc2cccc3ccccc23)C1` (configuration not stated), “inactive”; in that of `CCOc1ccccc1C(=O)N1CCC(Cc2nc(-c3ccccc3)no2)CC1`, “inactive”. In the case of `Cc1cccc(-n2ccnc2SCC(=O)Nc2cccc3ccccc23)c1C` it was 20 µM (active). Regarding `COc1ccc(NC(=O)c2c(C)oc3ccn(Cc4ccc(F)cc4)c(=O)c23)c(OC)c1`, the Potency entry is “inactive”. The result for `Cc1c(Cl)cccc1NC(=O)N(C)CC1CCOC1` (configuration not stated) reads “inactive”; that for `O=C(O)CCC(=O)N1Cc2ccccc2CC2(CCN(Cc3ccc(O)cc3)C2)C1` (configuration not stated), “inactive”; that for `COCCN1C[C@H]2CN(C)c3ccccc3[C@@H]2N(C(=O)CC2CCCC2)CCC1=O`, “inactive”. `CN(Cc1ccccc1)C(=O)CC1CCN(C(=O)CCC2CCCC2)C1` (configuration not stated): the Potency result was “inactive”. As for `Cc1nc(N2CCC(NCCNc3ccncc3C)CC2)c2ccsc2n1`, the Potency result was “inactive”. In the case of `COc1ccccc1Nc1ccnc(N2CCC(C(=O)N3CCC(c4ccccc4)CC3)CC2)n1` it was “inactive”. In the case of `COc1ccc(CC2CCOC3(CCN(C(=O)NCC(C)C)CC3)C2)cc1` (configuration not stated) it was “inactive”; in that of `COc1ccc(-c2nc(CN3CCOC(CN)C3)c(C)o2)c2ccccc12` (configuration not stated), “inactive”; in that of `CC1=C[C@@H](CN2CCCC2)[C@H](C(C)C)C[C@H]1Cc1nnc(-c2ccc([N+](=O)[O-])cc2)o1`, “inactive”. Take `COc1ccccc1-c1cc(C(=O)NCCSC)nn2cccc12`: the Potency result is “inactive”. The result for `Oc1ccccc1CN1CCOC[C@H]1c1ncc(-c2ccc(C(F)(F)F)cc2)[nH]1` reads “inactive”; that for `CCCCn1c(=O)c(C(=O)NCCSC)nc2cccnc21`, “inactive”; that for `Cc1ccc(C(=O)N2CCC3(CC2)NC(=O)N(Cc2ccc(F)cc2)C3=O)cc1`, “inactive”. `O=C1NCCCCCN(C(=O)Cc2ccccc2)[C@@H]2C[C@@H](C(=O)N3CCc4ccccc4C3)C[C@H]12`: the Potency result is “inactive”. The result for `CCCn1c(NCc2ccccc2F)nc2ccccc21` reads “inactive”; that for `O=C1NCCCCCCN(Cc2ccncc2)[C@@H]2CN(CC3CC3)CC[C@@H]12`, “inactive”; that for `C=CCN(C)C(=O)[C@@H](C)C1CC[C@@]2(C)Cc3sc(NS(=O)(=O)c4ccc(Cl)cc4)nc3[C@@H](C)[C@@H]2[C@H]1O` (some centres not stated), “inactive”.

For `CS(=O)(=O)N(Cc1ccccn1)C1CN(C(=O)NCCc2ccccc2)C1`, the Potency entry is “inactive”. As for `CCN(CC)CCNC(=O)C1N(C(C)C)C(=O)C12CCCC2` (configuration not stated), the Potency entry is “inactive”.

On to `Cc1ccccc1C(=O)N1CCC2(CC1)CCN(Cc1cccs1)c1ccccc1O2`, for which the Potency entry was “inactive”. In the case of `COCCNC(=O)[C@@H]1C[C@H](Oc2cccnc2)CN1C(=O)C1CC=CC1` it was “inactive”; in that of `CC1=C[C@@H](CNC(=O)Nc2ccccc2)[C@H](C(C)C)C[C@H]1CC(=O)NCCN(C)C`, “inactive”. In the case of `CCCNC(=O)C1CCC(Cn2c(=O)c3sccc3n(Cc3ccccc3F)c2=O)CC1` (configuration not stated) it was “inactive”. The result for `COc1ccccc1CCC(=O)N1C[C@H](N)C[C@H]1C(=O)NC(C)C` reads “inactive”; that for `Cc1ccccc1C(=O)N1CCC(C(=O)N2CCC(c3nc4ccncc4[nH]3)C2)CC1` (configuration not stated), “inactive”.

For the compound `O=C1NCCc2[nH]c(-c3ccncc3)cc21`, the Potency is 3.41 µM (active). In the case of `O=S(=O)(c1ccccc1)N1CCC(CCOc2ccccc2)C1` (configuration not stated) it was “inactive”. In the case of `CC(=O)N1CCC(N[C@H]2C[C@@H](Cc3cc(CN(C)c4ccccc4)on3)C2(C)C)CC1` it was “inactive”. In the case of `O=C1CCN(S(=O)(=O)c2ccc3c(c2)CCC3)CCCC(c2nc(-c3cnccn3)no2)CCN1` (configuration not stated) it was “inactive”; in that of `COc1ccc(Nc2cnc3ccc(-c4ccc(OC)nc4)nn23)cc1`, “inactive”.

Take `Cc1ccc([S+](=O)([O-])N2CCN(C(=O)c3nc4cccnc4n(C4CCCC4)c3=O)CC2)cc1`: the Potency entry is “inactive”. In the case of `COc1cccc(NC(=O)Nc2ccc3c(c2)N(C)C(=O)c2ccccc2S3)c1` it was 20 µM (active); in that of `Cc1ccccc1-c1ccnc(-c2nnc(C)n2C(C)C)c1`, “inactive”; in that of `COc1cc(OC)c(CNC(=O)c2c(C)noc2-c2cc(OC)c(OC)c(OC)c2)c(OC)c1`, “inactive”. In the case of `CCCNC(=O)C(NC(=O)c1ccccc1C)C1CCN(C(=O)c2ccc(OC)cc2)CC1` (configuration not stated) it was “inactive”; in that of `CCOc1ccc(N(CC)C(=O)C2CCN(S(=O)(=O)c3cccc4nonc34)CC2)cc1`, “inactive”; in that of `O=C(C1CCCN(Cc2cccc(-c3ccc(F)cc3F)c2)C1)N1CCN(Cc2ccccc2)CC1` (configuration not stated), “inactive”. The result for `COc1ccc(CN2CC(Oc3ccc(OC)cc3)C2)cc1` reads “inactive”; that for `O=C(NCc1ccccc1)C1CCN(c2nccc(Nc3ccccc3Cl)n2)CC1`, “inactive”. Regarding `COc1cccc([S+](=O)([O-])N2CCC3(CC(c4cccnc4)=NO3)C2)c1` (configuration not stated), the Potency result was “inactive”. The result for `COc1ccc(OC)c(CN2CCC3(CC2)COCCN3C(=O)OCc2ccccc2)c1` reads “inactive”. The result for `O=C(CCn1ccn2nc3c(c2c1=O)CCCC3)Nc1ccc(Cl)c(C(F)(F)F)c1` reads “inactive”.

With `COc1ccc(-c2ccnc(N[C@H]3CO[C@H]4[C@@H]3OC[C@H]4OC(=O)Nc3cccc4ccccc34)n2)cc1`, the Potency result is “inactive”. Turning to `O=[S+]([O-])(c1ccccc1)N1CC2(CCCCN2Cc2cccnc2)Cc2ccccc21` (configuration not stated), the Potency result is “inactive”. The result for `CCN(CC)Cc1ccc2c(c1)CN(C(=O)Cc1c[nH]c3ccccc13)CCO2` reads “inactive”. The result for `Cc1cc(C)cc(-n2ccnc2SCC(=O)Nc2nc3ccccc3s2)c1` reads “inactive”. Turning to `CCOc1ccc2c(n1)CCN(C(=O)NC1CCCCC1)C2`, the Potency result is “inactive”.

Regarding `CC(=O)c1cnc2ccc(-c3cc(Cl)c(O)c(Cl)c3)nc2c1NC1CCC(CN(C)C)CC1` (configuration not stated), the Potency is 0.027 µM (active). The result for `COc1cccc(-c2ccnc3nc(Cc4cc(F)cc(F)c4)nn23)c1` reads “inactive”; that for `CCOc1ccccc1C(=O)Nc1ccc2c(c1)N(C)C(=O)c1ccccc1S2`, “inactive”. In the case of `CC[C@H]1CN(C(=O)Nc2cccc(C(F)(F)F)c2)CC[C@H]1CC(=O)NCCSC` it was “inactive”.

Consider `COc1ccc(Cl)cc1NC(=O)N1CCCC(Cn2cnc3cccnc32)C1` (configuration not stated), for which the Potency result is “inactive”. For the compound `CC(=O)N1CCN(C(=O)C2CCCN2Cc2ccc(-c3cc(C)cc(C)c3)cc2)CC1` (configuration not stated), the Potency result is “inactive”.

For the compound `Cc1cccc(CN2CCC3(Cc4ccccc4CNC3=O)C2)c1` (configuration not stated), the Potency entry was “inactive”.

With `Cn1cccc1C(=O)N1C[C@@H](COc2ccccc2)[C@H](C(N)=O)C1`, the Potency entry was “inactive”.
